About 79,000 compounds went through this panel and 15% of them were active in at least one assay; those are over-represented in the sample as a whole. Values without a mark were called inactive. The source made the active and inactive calls. Rule as the data show it: active = growth inhibition above about 70%; inactive = the rest. Residues, ends and D or L forms follow the SMILES beside them. *: point of attachment. CH2Cl = ClC*
Test: NCI Yeast Anticancer Drug Screen. Data for the mlh1 strain (AID 171);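 also: 0% = growth of vehicle-treated control cultures of the same strain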
Conditions: S. cerevisiae mlh1 strain growth inhibition, stronger effect = higher value
Description: Growth inhibition of yeast strains with defined genetic alterations is measured as a screen for potential anti-cancer activity. Selected strains with alterations in DNA damage repair or cell cycle control were exposed to compounds and growth inhibition was measured relative to vehicle treated controls. The strain used in this assay is mlh1

Row | SMILES | growth inhibition (at 1.2 µM) [%] | growth inhibition (at 3.7 µM) [%] | growth inhibition (at 11.0 µM) | growth inhibition (at 33.0 µM) | growth inhibition (at 100.0 µM)
1 | CC1=CCC(C(C)(C)c2ccc(O)cc2)CC1 (stereo not given) | 10 | 9 | -10% | 96% (active) | 98% (active)
2 | N#CC(=S)Nc1cccc(Cl)c1 | 2 | 7 | 26% | 43% | 78% (active)
3 | O/N=C/C1c2ccccc2-c2ccccc21 | 4 | -6 | -3% | 18% | 64%
4 | O=C(/C=N/O)Nc1cc(Cl)c(Cl)cc1Cl | -34 | -26 | -9% | 37% | 79% (active)
5 | CC(=O)NC(CC(C)C)C(=O)NC(Cc1ccccc1)C(=O)CCl (stereo not drawn) (Ac-Leu-Phe-CH2Cl; configuration not given here) | -4 | -3 | -1% | 5% | 77% (active)
6 | ClCCn1c(CCl)nc2ccc(Cl)cc21 | -30 | -31 | -18% | 67% | 98% (active)
7 | Nc1cc(F)cc2c1-c1ccc(F)cc1C2 | -4 | -3 | -3% | 14% | 92% (active)
8 | O=[N+]([O-])/C(C(Cl)=C(Cl)Cl)=C1/OCCS1 | 11 | 48 | 97% (active) | 99% (active) | 98% (active)

Source: PubChem BioAssay (NCI)
